In publication PMC7862700, “An all-to-all approach to the identification of sequence-specific readers for epigenetic DNA modifications on cytosine”:

Legend:
Assay in all cases: DAPPL (digital affinity profiling via proximity ligation, sequencing); 10 mM Tris-HCl pH 7.5, 50 mM NaCl, 1 mM DTT, 4% glycerol, room temperature, 30 min; GST-TFs on glutathione beads, 16-mer random dsDNA library, 0.1% formaldehyde crosslink after washing; high values mean tight binding
FLI1 = target: T1, FLI1 (Homo sapiens, UniProt Q01543 1-452); details: protein: recombinant; tags: N-terminal GST; dsDNA, one strand shown
T1 sequence: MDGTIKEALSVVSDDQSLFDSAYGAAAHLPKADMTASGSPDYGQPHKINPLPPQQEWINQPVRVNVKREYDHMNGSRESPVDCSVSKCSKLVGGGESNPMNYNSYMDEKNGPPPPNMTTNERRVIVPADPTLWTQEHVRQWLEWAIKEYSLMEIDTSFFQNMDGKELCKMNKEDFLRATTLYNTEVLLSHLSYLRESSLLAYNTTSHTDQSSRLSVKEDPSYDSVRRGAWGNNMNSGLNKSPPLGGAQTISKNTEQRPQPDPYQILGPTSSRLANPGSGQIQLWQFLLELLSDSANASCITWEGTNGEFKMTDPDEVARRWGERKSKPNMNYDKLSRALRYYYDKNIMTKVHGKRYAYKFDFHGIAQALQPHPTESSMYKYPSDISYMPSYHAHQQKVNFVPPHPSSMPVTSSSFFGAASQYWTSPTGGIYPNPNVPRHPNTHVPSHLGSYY
How it was run: (§1)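 A tag-only sample was pooled with DNA-barcoded human transcription factors that had been expressed in yeast as GST fusions and captured on glutathione beads. The pools were incubated for 30 min at room temperature with 200 nmole of a random double-stranded 16-mer DNA library in Tris/NaCl/DTT/glycerol buffer, then washed, crosslinked with 0.1% formaldehyde, proximity-ligated (BsaI/T4 ligase, 1 h, 37 °C), PCR-amplified and sequenced on an Illumina NextSeq500. Binding signal is each hexamer's read frequency for a factor divided by its frequency for the tag-only sample.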

ELK1 = target: T2, ELK1 (Homo sapiens, UniProt P19419 1-428); details: protein: recombinant; tags: N-terminal GST; dsDNA, one strand shown
T2 sequence: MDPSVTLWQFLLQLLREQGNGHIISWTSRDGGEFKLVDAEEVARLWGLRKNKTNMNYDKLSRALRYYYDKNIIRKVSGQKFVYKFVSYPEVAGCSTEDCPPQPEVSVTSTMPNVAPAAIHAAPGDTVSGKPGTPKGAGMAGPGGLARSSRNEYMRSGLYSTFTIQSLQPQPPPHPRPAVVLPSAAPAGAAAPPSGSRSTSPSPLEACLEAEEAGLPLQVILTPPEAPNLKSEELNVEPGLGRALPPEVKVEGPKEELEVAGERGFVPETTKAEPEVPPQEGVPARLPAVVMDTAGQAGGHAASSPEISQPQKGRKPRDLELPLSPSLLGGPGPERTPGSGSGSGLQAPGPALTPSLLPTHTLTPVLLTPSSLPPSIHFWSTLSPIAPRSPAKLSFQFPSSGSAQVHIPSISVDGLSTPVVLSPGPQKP
How it was run: as §1

GABPA = target: T3, GABPA (Homo sapiens, UniProt Q06546 1-454); details: protein: recombinant; tags: N-terminal GST; dsDNA, one strand shown
T3 sequence: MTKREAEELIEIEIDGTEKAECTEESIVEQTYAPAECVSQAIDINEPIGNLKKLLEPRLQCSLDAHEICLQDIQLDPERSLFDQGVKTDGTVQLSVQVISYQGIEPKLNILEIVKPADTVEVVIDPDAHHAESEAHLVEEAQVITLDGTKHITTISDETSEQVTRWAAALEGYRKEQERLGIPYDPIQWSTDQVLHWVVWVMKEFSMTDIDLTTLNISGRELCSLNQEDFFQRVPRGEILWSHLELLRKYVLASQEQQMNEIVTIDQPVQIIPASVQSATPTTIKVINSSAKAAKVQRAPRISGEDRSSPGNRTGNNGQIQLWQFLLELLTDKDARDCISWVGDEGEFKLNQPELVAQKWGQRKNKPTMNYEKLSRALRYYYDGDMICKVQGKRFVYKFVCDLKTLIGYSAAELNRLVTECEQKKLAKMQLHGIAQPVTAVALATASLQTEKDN
How it was run: as §1

ERG = target: T4, ERG (Homo sapiens, UniProt P11308 1-479); details: protein: recombinant; tags: N-terminal GST; dsDNA, one strand shown
T4 sequence: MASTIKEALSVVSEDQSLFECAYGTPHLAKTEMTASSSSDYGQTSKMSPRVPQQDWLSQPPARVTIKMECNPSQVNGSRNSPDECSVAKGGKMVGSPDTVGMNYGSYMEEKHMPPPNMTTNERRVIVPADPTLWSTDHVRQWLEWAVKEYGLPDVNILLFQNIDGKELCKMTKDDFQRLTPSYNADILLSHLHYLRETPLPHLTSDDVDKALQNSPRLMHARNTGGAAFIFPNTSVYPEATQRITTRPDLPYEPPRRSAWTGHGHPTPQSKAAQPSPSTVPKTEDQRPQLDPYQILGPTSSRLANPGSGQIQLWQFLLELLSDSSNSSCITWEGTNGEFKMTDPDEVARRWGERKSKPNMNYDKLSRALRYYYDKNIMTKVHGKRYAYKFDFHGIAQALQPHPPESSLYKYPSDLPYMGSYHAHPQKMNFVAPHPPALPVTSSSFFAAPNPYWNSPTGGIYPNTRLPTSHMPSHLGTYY
How it was run: as §1

ELF1 = ELF1 (Homo sapiens, UniProt P32519 1-619); details: protein: recombinant; tags: N-terminal GST; dsDNA, one strand shown
Sequence of ELF1 (P32519 whole entry): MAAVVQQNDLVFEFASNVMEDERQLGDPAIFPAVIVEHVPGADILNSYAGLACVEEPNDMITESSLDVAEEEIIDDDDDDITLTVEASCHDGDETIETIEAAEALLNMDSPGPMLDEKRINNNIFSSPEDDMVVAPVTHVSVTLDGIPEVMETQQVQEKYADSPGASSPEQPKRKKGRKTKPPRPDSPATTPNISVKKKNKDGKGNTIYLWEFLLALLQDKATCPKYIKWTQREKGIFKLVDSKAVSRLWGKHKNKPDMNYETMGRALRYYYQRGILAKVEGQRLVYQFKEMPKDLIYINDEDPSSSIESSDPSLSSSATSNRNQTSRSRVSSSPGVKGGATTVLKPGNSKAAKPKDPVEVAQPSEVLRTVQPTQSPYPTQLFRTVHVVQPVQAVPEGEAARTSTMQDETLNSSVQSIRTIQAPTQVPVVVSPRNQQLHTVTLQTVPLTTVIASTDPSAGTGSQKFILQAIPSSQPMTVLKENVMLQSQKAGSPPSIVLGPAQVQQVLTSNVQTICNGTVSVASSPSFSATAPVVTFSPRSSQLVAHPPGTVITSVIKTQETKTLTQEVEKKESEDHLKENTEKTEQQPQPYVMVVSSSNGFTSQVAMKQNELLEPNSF
How it was run: as §1

EHF = target: T5, EHF (Homo sapiens, UniProt Q9NZC4 1-300); details: protein: recombinant; tags: N-terminal GST; dsDNA, one strand shown
T5 sequence: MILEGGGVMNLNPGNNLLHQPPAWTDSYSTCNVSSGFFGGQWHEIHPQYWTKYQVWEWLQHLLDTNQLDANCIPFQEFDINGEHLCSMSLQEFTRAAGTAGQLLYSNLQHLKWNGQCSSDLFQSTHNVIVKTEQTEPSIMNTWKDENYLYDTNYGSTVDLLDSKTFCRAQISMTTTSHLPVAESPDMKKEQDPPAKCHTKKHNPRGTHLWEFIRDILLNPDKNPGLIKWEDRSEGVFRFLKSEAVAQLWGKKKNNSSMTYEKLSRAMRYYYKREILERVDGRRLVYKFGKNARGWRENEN
How it was run: as §1

SPI1 = SPI1 (Homo sapiens, UniProt P17947 1-270); details: protein: recombinant; tags: N-terminal GST; dsDNA, one strand shown
How it was run: as §1

SPIB = SPIB (Homo sapiens, UniProt Q01892 1-262); details: protein: recombinant; tags: N-terminal GST; dsDNA, one strand shown
Sequence of SPIB (Q01892 whole entry): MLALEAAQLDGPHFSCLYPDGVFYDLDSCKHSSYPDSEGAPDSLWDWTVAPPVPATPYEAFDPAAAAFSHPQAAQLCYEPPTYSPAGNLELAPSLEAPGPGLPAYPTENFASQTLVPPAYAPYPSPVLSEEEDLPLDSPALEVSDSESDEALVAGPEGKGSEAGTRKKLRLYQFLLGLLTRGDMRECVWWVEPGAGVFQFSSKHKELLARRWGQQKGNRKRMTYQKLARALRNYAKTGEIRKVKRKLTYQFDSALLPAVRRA
How it was run: as §1

ELK3 = target: T6, ELK3 (Homo sapiens, UniProt P41970 1-407); details: protein: recombinant; tags: N-terminal GST; dsDNA, one strand shown
T6 sequence: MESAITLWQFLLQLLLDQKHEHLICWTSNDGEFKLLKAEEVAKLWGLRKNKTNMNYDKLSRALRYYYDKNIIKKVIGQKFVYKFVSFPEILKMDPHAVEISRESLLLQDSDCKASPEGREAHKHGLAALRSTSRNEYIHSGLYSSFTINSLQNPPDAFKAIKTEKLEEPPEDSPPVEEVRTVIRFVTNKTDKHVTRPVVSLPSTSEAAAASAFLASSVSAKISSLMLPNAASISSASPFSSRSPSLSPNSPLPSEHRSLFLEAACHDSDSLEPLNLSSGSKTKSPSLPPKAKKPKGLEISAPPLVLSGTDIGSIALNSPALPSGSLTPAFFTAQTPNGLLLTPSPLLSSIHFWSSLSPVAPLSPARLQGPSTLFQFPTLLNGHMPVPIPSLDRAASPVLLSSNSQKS
How it was run: as §1

FEV = target: T7, FEV (Homo sapiens, UniProt Q99581 1-238); details: protein: recombinant; tags: N-terminal GST; dsDNA, one strand shown
T7 sequence: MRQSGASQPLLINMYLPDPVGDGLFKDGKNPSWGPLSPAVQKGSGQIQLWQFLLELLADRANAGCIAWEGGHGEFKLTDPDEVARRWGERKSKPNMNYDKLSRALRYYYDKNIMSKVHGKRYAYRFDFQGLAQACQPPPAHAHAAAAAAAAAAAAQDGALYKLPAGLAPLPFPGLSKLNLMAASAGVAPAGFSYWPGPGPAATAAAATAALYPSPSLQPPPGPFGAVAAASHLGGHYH
How it was run: as §1

ETV5 = ETV5 (Homo sapiens, UniProt P41161 1-510); details: protein: recombinant; tags: N-terminal GST; dsDNA, one strand shown
Sequence of ETV5 (P41161 whole entry): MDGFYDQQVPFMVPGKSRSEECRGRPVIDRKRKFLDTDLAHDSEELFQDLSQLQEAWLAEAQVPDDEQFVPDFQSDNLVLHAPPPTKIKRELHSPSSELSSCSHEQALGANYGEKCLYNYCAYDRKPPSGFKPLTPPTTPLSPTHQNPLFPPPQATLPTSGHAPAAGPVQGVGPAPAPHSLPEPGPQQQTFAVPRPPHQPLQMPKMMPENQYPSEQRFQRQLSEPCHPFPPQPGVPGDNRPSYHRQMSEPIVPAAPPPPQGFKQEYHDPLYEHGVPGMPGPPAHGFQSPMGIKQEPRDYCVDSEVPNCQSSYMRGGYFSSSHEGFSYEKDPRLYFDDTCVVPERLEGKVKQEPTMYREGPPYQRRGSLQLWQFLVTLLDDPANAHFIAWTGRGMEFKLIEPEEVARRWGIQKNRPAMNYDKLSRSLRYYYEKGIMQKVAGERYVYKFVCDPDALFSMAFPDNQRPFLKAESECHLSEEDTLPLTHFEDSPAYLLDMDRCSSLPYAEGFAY
How it was run: as §1

HSF1 = HSF1 (Homo sapiens, UniProt Q00613 1-529); details: protein: recombinant; tags: N-terminal GST; chain copies: 3; dsDNA, one strand shown
Sequence of HSF1 (Q00613 whole entry): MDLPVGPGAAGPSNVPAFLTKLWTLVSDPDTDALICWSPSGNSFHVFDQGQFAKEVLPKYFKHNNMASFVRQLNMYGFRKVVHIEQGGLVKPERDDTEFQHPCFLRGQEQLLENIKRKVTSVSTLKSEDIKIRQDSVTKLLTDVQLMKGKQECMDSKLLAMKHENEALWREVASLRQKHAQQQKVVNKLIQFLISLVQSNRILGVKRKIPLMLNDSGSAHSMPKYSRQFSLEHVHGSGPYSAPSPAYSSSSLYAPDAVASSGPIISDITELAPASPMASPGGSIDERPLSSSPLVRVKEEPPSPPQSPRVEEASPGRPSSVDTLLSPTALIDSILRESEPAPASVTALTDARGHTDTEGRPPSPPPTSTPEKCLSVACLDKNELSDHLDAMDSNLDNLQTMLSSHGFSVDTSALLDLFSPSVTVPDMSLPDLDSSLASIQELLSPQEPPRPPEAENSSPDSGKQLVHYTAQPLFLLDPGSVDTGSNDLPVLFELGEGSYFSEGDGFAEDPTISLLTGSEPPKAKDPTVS
How it was run: as §1

SPIC = target: T8, SPIC (Homo sapiens, UniProt Q8N5J4 1-248); details: protein: recombinant; tags: N-terminal GST; dsDNA, one strand shown
T8 sequence: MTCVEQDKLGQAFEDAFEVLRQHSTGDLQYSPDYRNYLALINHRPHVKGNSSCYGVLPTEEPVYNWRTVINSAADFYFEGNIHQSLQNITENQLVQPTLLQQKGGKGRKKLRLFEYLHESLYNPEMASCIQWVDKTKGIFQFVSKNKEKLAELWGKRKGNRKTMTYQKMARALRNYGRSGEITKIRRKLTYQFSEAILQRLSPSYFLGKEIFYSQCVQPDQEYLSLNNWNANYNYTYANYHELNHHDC
How it was run: as §1

ELF4 = ELF4 (Homo sapiens, UniProt Q99607 1-663); details: protein: recombinant; tags: N-terminal GST; dsDNA, one strand shown
Sequence of ELF4 (Q99607 whole entry): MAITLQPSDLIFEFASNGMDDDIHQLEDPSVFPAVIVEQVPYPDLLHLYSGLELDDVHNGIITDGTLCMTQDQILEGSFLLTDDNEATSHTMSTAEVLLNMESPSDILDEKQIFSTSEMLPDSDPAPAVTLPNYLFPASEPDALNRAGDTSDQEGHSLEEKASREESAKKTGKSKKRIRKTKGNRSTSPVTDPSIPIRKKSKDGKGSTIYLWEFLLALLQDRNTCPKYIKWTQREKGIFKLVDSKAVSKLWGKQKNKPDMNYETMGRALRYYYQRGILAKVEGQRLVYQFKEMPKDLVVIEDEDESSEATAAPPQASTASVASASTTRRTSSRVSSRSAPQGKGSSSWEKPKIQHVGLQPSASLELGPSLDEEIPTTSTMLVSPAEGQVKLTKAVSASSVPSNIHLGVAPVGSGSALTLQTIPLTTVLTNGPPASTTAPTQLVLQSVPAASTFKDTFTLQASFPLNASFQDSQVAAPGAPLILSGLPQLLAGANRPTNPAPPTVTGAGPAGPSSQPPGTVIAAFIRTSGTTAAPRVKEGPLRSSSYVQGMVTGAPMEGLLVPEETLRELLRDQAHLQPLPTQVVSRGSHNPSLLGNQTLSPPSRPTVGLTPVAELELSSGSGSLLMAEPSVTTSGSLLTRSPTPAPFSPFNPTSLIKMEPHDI
How it was run: as §1

ELK4 = target: T9, ELK4 (Homo sapiens, UniProt P28324-2 1-405); details: protein: recombinant; tags: N-terminal GST; dsDNA, one strand shown
T9 sequence: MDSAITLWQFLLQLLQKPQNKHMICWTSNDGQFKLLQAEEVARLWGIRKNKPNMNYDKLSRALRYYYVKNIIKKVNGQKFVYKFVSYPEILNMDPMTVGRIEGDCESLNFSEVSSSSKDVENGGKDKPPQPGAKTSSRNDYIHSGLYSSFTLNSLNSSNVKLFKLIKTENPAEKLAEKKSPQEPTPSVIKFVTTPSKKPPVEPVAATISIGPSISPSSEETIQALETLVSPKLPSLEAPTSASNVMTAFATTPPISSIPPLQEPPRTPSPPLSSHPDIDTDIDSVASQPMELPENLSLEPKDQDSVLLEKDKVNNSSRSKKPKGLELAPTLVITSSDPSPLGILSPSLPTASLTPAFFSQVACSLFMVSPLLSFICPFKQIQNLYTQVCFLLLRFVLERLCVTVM
How it was run: as §1

ETV2 = target: T10, ETV2 (Homo sapiens, UniProt O00321 1-342); details: protein: recombinant; tags: N-terminal GST; dsDNA, one strand shown
T10 sequence: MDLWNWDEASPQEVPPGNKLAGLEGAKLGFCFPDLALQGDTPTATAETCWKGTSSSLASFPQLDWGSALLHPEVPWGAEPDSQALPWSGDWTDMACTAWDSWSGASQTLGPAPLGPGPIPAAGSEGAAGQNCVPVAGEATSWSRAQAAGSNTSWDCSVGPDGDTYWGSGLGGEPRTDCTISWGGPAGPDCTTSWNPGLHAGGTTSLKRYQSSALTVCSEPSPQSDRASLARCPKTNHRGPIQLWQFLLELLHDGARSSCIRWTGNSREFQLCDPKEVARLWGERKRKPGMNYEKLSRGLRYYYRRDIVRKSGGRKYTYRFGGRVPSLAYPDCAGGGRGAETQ
How it was run: as §1

ELF3 = target: T11, ELF3 (Homo sapiens, UniProt P78545 1-371); details: protein: recombinant; tags: N-terminal GST; dsDNA, one strand shown
T11 sequence: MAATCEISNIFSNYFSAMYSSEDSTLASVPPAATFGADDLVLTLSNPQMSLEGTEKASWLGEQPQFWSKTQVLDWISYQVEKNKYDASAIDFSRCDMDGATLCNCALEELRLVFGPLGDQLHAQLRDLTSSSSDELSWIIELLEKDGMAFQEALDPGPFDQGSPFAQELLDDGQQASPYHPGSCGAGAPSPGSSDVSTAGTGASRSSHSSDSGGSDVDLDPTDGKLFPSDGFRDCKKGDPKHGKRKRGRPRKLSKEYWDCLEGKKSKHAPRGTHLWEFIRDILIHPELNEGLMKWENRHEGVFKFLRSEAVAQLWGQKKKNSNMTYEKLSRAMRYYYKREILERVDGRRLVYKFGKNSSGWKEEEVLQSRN
How it was run: as §1

CRX = CRX (Homo sapiens, UniProt O43186 1-299); details: protein: recombinant; tags: N-terminal GST; dsDNA, one strand shown
Sequence of CRX (O43186 whole entry): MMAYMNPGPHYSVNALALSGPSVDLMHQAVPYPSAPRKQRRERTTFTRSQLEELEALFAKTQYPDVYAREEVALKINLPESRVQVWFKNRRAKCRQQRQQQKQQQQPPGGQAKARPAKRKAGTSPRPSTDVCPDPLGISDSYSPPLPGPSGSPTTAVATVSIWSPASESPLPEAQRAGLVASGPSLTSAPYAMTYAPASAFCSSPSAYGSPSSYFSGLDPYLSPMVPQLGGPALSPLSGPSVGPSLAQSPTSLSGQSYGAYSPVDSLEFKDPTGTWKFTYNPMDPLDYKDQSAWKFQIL
How it was run: as §1

ETV1 = ETV1 (Homo sapiens, UniProt P50549 1-477); details: protein: recombinant; tags: N-terminal GST; dsDNA, one strand shown
Sequence of ETV1 (P50549 whole entry): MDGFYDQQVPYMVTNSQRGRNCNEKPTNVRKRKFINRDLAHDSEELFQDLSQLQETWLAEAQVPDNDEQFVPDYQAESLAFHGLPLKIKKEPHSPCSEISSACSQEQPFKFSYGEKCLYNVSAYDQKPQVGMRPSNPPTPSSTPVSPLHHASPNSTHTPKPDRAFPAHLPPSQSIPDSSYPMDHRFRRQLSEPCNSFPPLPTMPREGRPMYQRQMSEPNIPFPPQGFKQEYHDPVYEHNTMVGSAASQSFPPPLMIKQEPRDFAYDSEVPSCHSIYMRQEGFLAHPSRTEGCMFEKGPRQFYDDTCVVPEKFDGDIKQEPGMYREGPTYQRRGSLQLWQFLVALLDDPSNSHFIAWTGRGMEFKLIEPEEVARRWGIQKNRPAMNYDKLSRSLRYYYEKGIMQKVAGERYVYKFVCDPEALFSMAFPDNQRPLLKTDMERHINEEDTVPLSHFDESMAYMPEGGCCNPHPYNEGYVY
How it was run: as §1

Sequence: CATCCC
- binding signal (FLI1): 1.39 fold enrichment (6-mer frequency, TF over GST control)
- binding signal (ELK1): 1.22 fold enrichment (6-mer frequency, TF over GST control)
- binding signal (GABPA): 1.24 fold enrichment (6-mer frequency, TF over GST control)
- binding signal (ERG): 1.29 fold enrichment (6-mer frequency, TF over GST control)
- binding signal (ELF1): 1.29 fold enrichment (6-mer frequency, TF over GST control)
- binding signal (EHF): 1.29 fold enrichment (6-mer frequency, TF over GST control)
- binding signal (SPI1): 1.25 fold enrichment (6-mer frequency, TF over GST control)
- binding signal (SPIB): 1.26 fold enrichment (6-mer frequency, TF over GST control)
- binding signal (ELK3): 1.24 fold enrichment (6-mer frequency, TF over GST control)
- binding signal (FEV): 1.18 fold enrichment (6-mer frequency, TF over GST control)
- binding signal (ETV5): 1.31 fold enrichment (6-mer frequency, TF over GST control)
- binding signal (HSF1): 1.05 fold enrichment (6-mer frequency, TF over GST control)
- binding signal (SPIC): 1.3 fold enrichment (6-mer frequency, TF over GST control)
- binding signal (ELF4): 1.22 fold enrichment (6-mer frequency, TF over GST control)
- binding signal (ELK4): 1.22 fold enrichment (6-mer frequency, TF over GST control)
- binding signal (ETV2): 1.15 fold enrichment (6-mer frequency, TF over GST control)
- binding signal (ELF3): 1.27 fold enrichment (6-mer frequency, TF over GST control)
- binding signal (CRX): 1.05 fold enrichment (6-mer frequency, TF over GST control)
- binding signal (ETV1): 1.16 fold enrichment (6-mer frequency, TF over GST control)
